In all, about 33,000 sequences were measured (“E-score (-0.5 to 0.5)”: median about -0.041, highest 2% from about 0.37 on). Many of the other results were omitted from the sample, so the highest values are more common in it than they were.
Each sequence was assayed against T1, Ecm22 (UniProt Q05958) (assay: PBM E-score (8-mer binding enrichment) (E-score (-0.5 to 0.5)); higher = stronger / more preferred TF binding). Details: protein concentration: 200 nM; construct: GST-full length.
T1 sequence: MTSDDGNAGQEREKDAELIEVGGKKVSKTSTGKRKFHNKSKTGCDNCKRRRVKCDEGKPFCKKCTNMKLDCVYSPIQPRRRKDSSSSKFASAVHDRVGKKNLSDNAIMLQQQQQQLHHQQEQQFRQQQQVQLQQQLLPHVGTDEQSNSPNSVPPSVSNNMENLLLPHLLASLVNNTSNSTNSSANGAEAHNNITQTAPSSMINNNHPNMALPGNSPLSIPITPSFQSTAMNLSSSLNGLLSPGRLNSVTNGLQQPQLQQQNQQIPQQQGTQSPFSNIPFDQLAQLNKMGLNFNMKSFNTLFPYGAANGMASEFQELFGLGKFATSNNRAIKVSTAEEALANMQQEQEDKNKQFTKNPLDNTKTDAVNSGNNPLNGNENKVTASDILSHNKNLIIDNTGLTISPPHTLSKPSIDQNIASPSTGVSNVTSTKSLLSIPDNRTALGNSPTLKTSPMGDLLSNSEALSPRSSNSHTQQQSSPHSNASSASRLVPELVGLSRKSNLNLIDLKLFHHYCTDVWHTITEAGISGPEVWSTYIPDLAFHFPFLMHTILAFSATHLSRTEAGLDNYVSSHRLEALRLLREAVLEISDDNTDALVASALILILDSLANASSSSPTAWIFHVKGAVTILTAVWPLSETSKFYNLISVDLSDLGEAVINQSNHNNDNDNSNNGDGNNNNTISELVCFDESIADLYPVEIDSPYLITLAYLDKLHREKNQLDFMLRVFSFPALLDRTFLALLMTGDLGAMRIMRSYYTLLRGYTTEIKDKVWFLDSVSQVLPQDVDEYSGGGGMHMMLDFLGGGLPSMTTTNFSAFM
Procedure: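 Universal 'all 10-mer' protein binding microarrays (Agilent AMADID 015681) probed with GST-tagged S. cerevisiae TFs (full-length or DBD) made by in vitro transcription/translation (PURExpress), about 100-200 nM. Bound TF was detected with fluorescent anti-GST. Each ungapped 8-mer (which stands for itself and its reverse complement) is scored by the PBM enrichment score (E-score), a modified Wilcoxon-Mann-Whitney statistic from -0.5 to +0.5, computed with the Universal PBM Analysis Suite. Scale: above 0.35 generally sequence-specific binding.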

| Sequence | PBM E-score |
| --- | --- |
| ACGCCACC | -0.0558 |
| TCTCGTCA | 0.0737 |
| GCATCCGC | -0.18 |
| CACGTAGC | -0.026 |
| AAAGCTGT | -0.108 |
| GACGATGA | -0.0197 |
| CCGCCACA | -0.107 |
| ACGGCGAT | 0.377 |
| ACGCTCAA | 0.0449 |
| TAGTCCGA | 0.123 |
| GGCATGAC | -0.121 |
| ACAACTCC | -0.151 |
| ATAGTGCC | 0.0559 |
| AGGAGGAT | -0.157 |
| GCTTTTGA | -0.115 |
| TCGCTAAA | 0.34 |
| AACTCGTC | 0.102 |
| ACGACCCT | 0.331 |
| AGCCGGAA | -0.0725 |
| CGTATACA | 0.46 |
| GACGACGA | 0.0563 |
| CCGTACGC | 0.324 |

| Sequence | PBM E-score |
| --- | --- |
| CACGACCG | 0.0498 |
| TACATGGA | -0.119 |
| CGTACTAA | 0.341 |
| ATTACGAG | 0.38 |
| TCCGTAGA | -0.0285 |
| GACGTTCC | 0.141 |
| CAACGAGG | 0.343 |
| CACCCCCG | -0.2 |
| ATACGGGG | 0.386 |
| GAAACGCC | 0.0403 |
| ACTCGTCT | 0.172 |
| ATTTTACC | 0.06 |
| ATCTCGGC | 0.0673 |
| CTCGTTTC | 0.453 |
| CGAACCCA | 0.167 |
| GCGAACAA | 0.148 |
| GCGTAAAA | 0.217 |
| ATCGACTG | 0.076 |
| AAAAATGA | -0.0643 |
| CCTTCGTA | 0.453 |
| GCGGGGAC | -0.152 |
| AGTATAGC | 0.0261 |

| Sequence | PBM E-score |
| --- | --- |
| GCGACGTA | 0.265 |
| ATCGTACC | 0.479 |
| TACTGACA | 0.0366 |
| CTCGTTAC | 0.371 |
| GCAACTGA | 0.0723 |
| AAATTCTG | -0.0343 |
| CGCGTATC | 0.232 |
| CGTTCCTA | 0.439 |
| CGCGTATA | 0.403 |
| CACGTACC | 0.285 |
| GGGGGTTA | -0.298 |
| AGAACCCA | -0.131 |
| GTTACGGA | 0.233 |
| CTCACGAA | 0.128 |
| ACTCGTTC | 0.466 |
| ACTGTGAG | -0.105 |
| CTGCTCTA | 0.0645 |
| CTACTCTA | -0.204 |
| GAATCGAC | 0.163 |
| GGCAACCA | -0.0847 |
| GCTACGAA | 0.429 |
| ACGAGATG | 0.365 |

| Sequence | PBM E-score |
| --- | --- |
| CGAACGCC | 0.0398 |
| CTTCGGCC | -0.151 |
| ATATTTAA | 0.0866 |
| CTGACCCA | -0.312 |
| AGTAGTCG | 0.238 |
| TAACGAAA | 0.296 |
| GGATGGTA | -0.0324 |
| ATCTCGTA | 0.466 |
| CGGAAACG | 0.269 |
| CGGACTGC | -0.0684 |
| ACCGAGGT | 0.225 |
| CCGTACCA | 0.423 |
| CGTTTATC | 0.42 |
| ACGAGGTA | 0.413 |
| CTTACCTA | -0.117 |
| CTCAGTTA | -0.187 |
| CAAAACGA | 0.278 |
| AGTGCGTA | 0.14 |
| AAGTAGCA | -0.137 |
| ACGAAATA | 0.381 |
| ACGAACAC | 0.318 |

Source: the supplement of paper PMC3334620
